Source: PMC5540273 (PLoS ONE, 2017)
Where “and” joins values, the source holds several entries; their conditions need not be identical. Equal entries are not always repeated. Where two headings read alike, the source gives them in different places.

Legend:
[1] = test system: WNK4; conditions: concentration: 1 μM, replicates: in singlicate; n = 1
[2] = test system: T1, YANK1; conditions: concentration: 1 μM, replicates: in singlicate, n = 1
T1 construct: gene STK32A

[3] = test system: T2, YANK2; conditions: concentration: 1 μM, replicates: in singlicate, n = 1
T2 construct: gene STK32B

[4] = test system: T3, YANK3; conditions: concentration: 1 μM, replicates: in singlicate, n = 1
T3 construct: gene STK32C

[5] = test system: T4, YES; conditions: concentration: 1 μM, replicates: in singlicate; n = 1
T4 construct: gene YES1

[6] = test system: T5, YSK1; conditions: concentration: 1 μM, replicates: in singlicate; n = 1
T5 construct: gene STK25

[7] = test system: T6, YSK4; conditions: concentration: 1 μM, replicates: in singlicate, n = 1
T6 construct: gene MAP3K19

[8] = test system: ZAK; conditions: concentration: 1 μM, replicates: in singlicate, n = 1
[9] = test system: ZAP70; conditions: concentration: 1 μM, replicates: in singlicate, n = 1
[10] = test system: T7, p38-alpha; conditions: concentration: 1 μM, replicates: in singlicate, n = 1
T7 construct: gene MAPK14
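Further: KINOMEscan kinase panel screen.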

| SMILES | %Inh [1] | %Inh [2] | %Inh [3] | %Inh [4] | %Inh [5] | %Inh [6] | %Inh [7] | %Inh [8] | %Inh [9] | %Inh [10] | %Inh ([2]; 1 µM) | %Inh ([3]; 1 µM) | %Inh ([4]; 1 µM) | %Inh ([7]; 1 µM) | %Inh ([8]; 1 µM) | %Inh ([9]; 1 µM) | %Inh ([10]; 1 µM) |
| --- | --- | --- | --- | --- | --- | --- | --- | --- | --- | --- | --- | --- | --- | --- | --- | --- | --- |
| O=C(Nc1ccccc1)Nc1ccc(Oc2ccc3nccn3n2)cc1 | 0% | 0% | 0% | 0% | 11% | 0% | 0% | 4% | 0% | 0% |  |  |  |  |  |  |  |
| Nc1nc(-c2ccccn2)c(-c2ccnc3ccccc23)s1 [GW548057] | 88% | 0% | 7% | 0% | 13% | 14% | 4% | 0% | 4% | 54% |  |  |  |  |  |  |  |
| Nc1nc(-c2cccnc2)c(-c2ccnc3ccccc23)s1 [GW684083] | 39% | 20% | 18% | 0% | 18% | 0% | 60% | 78% | 0% | 40% |  |  |  |  |  |  |  |
| Fc1ccc(Nc2nccc(-c3c(-c4ccc(Cl)cc4)nn4ncccc34)n2)cc1F [GW829058] | 28% | 0% | 4% | 30% | 0% | 0% | 47% | 18% | 13% | 26% |  |  |  |  |  |  |  |
| O=C(Nc1n[nH]c2nc(-c3ccco3)c(Br)cc12)c1ccc(CN2CCCC2)cc1.O=C(O)[C@H](O)[C@@H](O)C(=O)O [SB-742352] | 0% | 0% | 0% | 0% | 1% | 0% | 49% | 29% | 0% | 0% |  |  |  |  |  |  |  |
| O=C(Nc1ccccc1F)NC1CCN(c2ccnc(Nc3ccc(F)cc3)n2)C1 (stereo not drawn) [GSK1379722] | 28% | 0% | 6% | 21% | 14% | 2% | 28% | 0% | 0% | 6% |  |  |  |  |  |  |  |
| O=C(NCCCN1CCCC1=O)c1cnc(NCc2cc(Cl)ccc2Cl)nc1NC1CCNCC1 | 0% | 1% | 0% | 0% | 0% | 5% | 54% | 0% | 0% | 0% |  |  |  |  |  |  |  |
| FC(F)(F)c1ccc(-c2nn3ncccc3c2-c2ccnc(Nc3cccc(C(F)(F)F)c3)n2)cc1 [GW828205] | 0% | 0% | 0% | 0% | 0% | 0% | 0% | 0% | 42% | 0% |  |  |  |  |  |  |  |
| CC(C)N1CCC(n2cnc(-c3ccc(F)cc3)c2-c2ccnc(N)n2)CC1 [SB-223132] | 0% | 0% | 16% | 0% | 0% | 0% | 0% | 8% | 5% | 96.8% |  |  |  |  |  |  |  |
| Cc1cc(N2CCC(NS(=O)(=O)c3ccc(F)cc3)CC2)nc(Nc2cccc(C#N)c2)n1.O=C(O)C(F)(F)F [GSK1653537] | 0% | 2% | 1% | 29% | 0% | 22% | 0% | 0% | 0% | 0% |  |  |  |  |  |  |  |
| Clc1ccc(-c2cc(-c3c[nH]nc3-c3ccccn3)ccn2)cc1 [GW681251] | 0% | 0% | 0% | 0% | 0% | 0% | 0% | 14% | 47% | 45% |  |  |  |  |  |  |  |
| COc1ccc(-c2oc3ncnc(N)c3c2-c2ccc(OC)cc2)cc1 [SB-589132] | 55% | 19% | 12% | 21% | 44% | 6% | 57% | 9% | 0% | 7% |  |  |  |  |  |  |  |
| CC(C)(C)c1ccc(-n2cnc3c(N)ncnc32)cc1 [SKF-97263] | 0% | 0% | 11% | 11% | 6% | 0% | 15% | 10% | 0% | 0% |  |  |  |  |  |  |  |
| FC(F)(F)c1cc(Nc2nccc(-c3c(-c4ccc(Cl)cc4)nn4ncccc34)n2)ccc1Cl [GW829351] | 0% | 0% | 0% | 4% | 0% | 0% | 0% | 0% | 0% | 43% |  |  |  |  |  |  |  |
| Oc1ccc2ncnc(Nc3ccc(OCc4ccccc4)cc3)c2c1 [GI262866] | 14% | 0% | 0% | 15% | 0% | 0% | 7% | 18% | 0% | 0% |  |  |  |  |  |  |  |
| O=C(c1ccc(-c2cc(-c3c[nH]nc3-c3ccccn3)ccn2)cc1)N1CCCC1 [GW792479] | 14% | 0% | 13% | 0% | 0% | 0% | 0% | 28% | 2% | 7% |  |  |  |  |  |  |  |
| CCCc1ccc(S(=O)(=O)NC2CCN(c3ccnc(Nc4ccc(OC)cc4)n3)C2)cc1 (stereo not drawn) [GSK1379737] | 45% | 0% | 0% | 16% | 5% | 0% | 30% | 8% | 0% | 10% |  |  |  |  |  |  |  |

| SMILES | %Inh [1] | %Inh [2] | %Inh [3] | %Inh [4] | %Inh [5] | %Inh [6] | %Inh [7] | %Inh [8] | %Inh [9] | %Inh [10] | %Inh ([2]; 1 µM) | %Inh ([3]; 1 µM) | %Inh ([4]; 1 µM) | %Inh ([7]; 1 µM) | %Inh ([8]; 1 µM) | %Inh ([9]; 1 µM) | %Inh ([10]; 1 µM) |
| --- | --- | --- | --- | --- | --- | --- | --- | --- | --- | --- | --- | --- | --- | --- | --- | --- | --- |
| Nc1n[nH]c2nnc(-c3ccccc3)cc12 [SB-517389] | 0% | 13% | 0% | 21% | 16% | 0% | 75% | 24% | 0% | 0% |  |  |  |  |  |  |  |
| CS(=O)(=O)CCNCc1ccc(-c2ccc3ncnc(Nc4ccc(OCc5ccccc5)c(Cl)c4)c3c2)o1.Cl [GW574783] | 22% | 0% | 24% | 8% | 1% | 0% | 2% | 0% | 0% | 0% |  |  |  |  |  |  |  |
| CCc1nc(-c2cccc(N(C)S(=O)(=O)c3ccccc3)c2)c(-c2ccnc(Nc3ccc(N4CCN(C(C)=O)CC4)nc3)n2)s1 [GSK1645895] | 0% | 5% | 18% | 11% | 33% | 26% | 29% | 83% | 0% | 60% |  |  |  |  |  |  |  |
| COc1ccc(-c2nc3n(c2-c2ccncc2)CCC3)cc1 [SKF-104493] | 17% |  |  |  | 0% | 0% |  |  |  |  | 0% and 10% | 13% and 0% | 0% and 4% | 0% and 100% | 0% and 8% | 0% and 8% | 80% and 97.8% |
| CC(=O)Nc1n[nH]c2ncc(-c3ccccc3)cc12 [SB-548492] | 30% | 0% | 0% | 0% | 0% | 0% | 31% | 31% | 0% | 4% |  |  |  |  |  |  |  |
| Cl.Cl.c1ccc(-c2cc3ccncc3cc2OC2CCNCC2)cc1 [GSK1122999] | 28% | 20% | 0% | 0% | 15% | 8% | 64% | 0% | 0% | 4% |  |  |  |  |  |  |  |
| COc1cc2ncnc(Nc3ccc(OCc4ccccc4Br)c(Cl)c3)c2cc1OC.Cl [GI261590] | 52% | 0% | 0% | 21% | 31% | 0% | 33% | 33% | 19% | 63% |  |  |  |  |  |  |  |
| Cn1ccc2ncnc(Oc3ccc(NC(=O)Nc4cccnc4)c(Cl)c3)c21 | 0% | 0% | 13% | 7% | 0% | 0% | 0% | 3% | 0% | 14% |  |  |  |  |  |  |  |
| Nc1nc(-c2ccc3c(N)n[nH]c3c2)cc(N2CCCCC2)n1 [GSK2228768] | 0% | 0% | 0% | 0% | 0% | 1% | 0% | 0% | 0% | 0% |  |  |  |  |  |  |  |
| Fc1cccc(COc2ccc(Nc3ncnc4cc[nH]c34)cc2Cl)c1 | 28% | 26% | 0% | 9% | 20% | 0% | 18% | 0% | 0% | 0% |  |  |  |  |  |  |  |
| N#Cc1ccc(Oc2ccc(Nc3ncnc4cc[nH]c34)cc2Cl)cc1 | 19% | 19% | 22% | 0% | 0% | 0% | 20% | 18% | 0% | 19% |  |  |  |  |  |  |  |
| COc1ccc(Nc2nccc(N3CCC(NC(=O)c4cccc(NC(C)=O)c4)C3)n2)cc1 (stereo not drawn) [GSK1379732] | 100% | 22% | 0% | 20% | 0% | 11% | 5% | 10% | 0% | 30% |  |  |  |  |  |  |  |
| CCn1c(-c2ccncc2)nc2cnccc21 [SB-735216] | 22% | 0% | 4% | 7% | 16% | 0% | 74% | 23% | 0% | 0% |  |  |  |  |  |  |  |
| NC(=O)c1sc(-n2cnc3ccccc32)cc1OCc1ccccc1F [GSK1024306] | 0% | 0% | 0% | 0% | 0% | 0% | 2% | 0% | 0% | 93.4% |  |  |  |  |  |  |  |
| CS(=O)(=O)CCNCc1nc(-c2ccc3ncnc(Nc4ccc(OCc5cccc(F)c5)c(Cl)c4)c3c2)cs1.Cl [GW583340] | 0% | 0% | 0% | 0% | 3% | 0% | 17% | 91.6% | 0% | 18% |  |  |  |  |  |  |  |
| Cl.c1ccc(Cn2ncc3cc(Nc4ncnc5ccccc45)ccc32)cc1 [GW273749] | 0% | 6% | 0% | 0% | 16% | 17% | 30% | 0% | 0% | 10% |  |  |  |  |  |  |  |
